Assay outcomes as filed in PubChem BioAssay.
In the library only some 14% were active in any assay of this set; here they are far more common.
FBPA Giardia inh = Giardia lamblia aldolase inhibition | actives 0.71% (n = 290,000) | Potency, µM (series often up to 59.6 µM), for the others: top-dose activity, negative = inhibition, hits mostly inhibitors | AID 2451 | purified Giardia FBPA; further: potency means the concentration at half of the fitted maximal effect; nearly all actives have a fitted effect of over 55% in size
Target sequence (A8B2U2 whole entry, looked up): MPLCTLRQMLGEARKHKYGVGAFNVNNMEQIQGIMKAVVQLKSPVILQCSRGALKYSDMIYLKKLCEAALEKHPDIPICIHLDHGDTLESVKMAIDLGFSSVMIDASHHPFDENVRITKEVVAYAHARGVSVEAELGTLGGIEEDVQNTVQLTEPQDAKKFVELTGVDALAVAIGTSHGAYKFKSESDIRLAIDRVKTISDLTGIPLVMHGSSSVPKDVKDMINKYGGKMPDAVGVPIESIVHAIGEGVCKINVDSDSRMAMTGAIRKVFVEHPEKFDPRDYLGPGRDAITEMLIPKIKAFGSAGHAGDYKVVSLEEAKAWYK
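Giardia FBPA (40 nM reagent) was preincubated 10 min at RT with compound (up to 57.5 uM final), then substrate plus GAPDH/TPI/NAD/arsenate coupling system with diaphorase/resazurin was added; resorufin fluorescence (525/598 nm) was read after 20 min.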
HCMV inh = human cytomegalovirus inhibition. HFF cells, HCMV-luciferase reporter, 72 h; hits give low values. activity change, negative = inhibition, % at 57.5 µM. actives 4.5% (n = 410,000). AID 1259415; in the data active means activity change below about -60%; inconclusive means no clear call, values can overlap the other calls; inactive means above about -39%
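After 16 h attachment at 37C, HFF cells received test compound and HCMV-luciferase (1 PFU/cell); reporter luminescence read 72 h later, data normalized against buffer-only and known inhibitor Salinomycin.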
Pf growth 96h = inhibits malaria parasite growth, 96 h. P. falciparum luciferase reporter growth, 96 h. Potency, µM (series often up to 28.7 µM), without a hit: at the top dose activity change, negative = inhibition, most hits filed as inhibitors. actives 6.9% (n = 320,000); further: potency means the concentration at half of the fitted maximal effect
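Plates of compound plus infected erythrocytes (2% hematocrit, 0.05% parasitemia final) incubate 96 hours, 37 C, 5% CO2. Detection reagent added; reduced luminescence from the parasites' luciferase reporter flags inhibition.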
Sm TGR inh = blocks Schistosoma mansoni thioredoxin glutathione reductase | Q962Y6 | purified TGR, DTNB reduction, TNB absorbance 405 nm | Potency, µM (titrated, usually from 114 µM), without a hit: at the top dose activity change, negative = inhibition, actives largely listed as inhibitors | actives 3% (n = 360,000) | AID 485364; further: potency means the concentration at half of the fitted maximal effect; nearly all actives have a fitted effect of over 60% in size
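Kinetic colorimetric format: TGR-catalysed, NADPH-driven DTNB reduction monitored via TNB absorbance. Enzyme dispensed at 20 nM; compound exposure 15 min at room temperature before reaction start.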
Pf growth 48h = inhibits P. falciparum growth in the first generation, 48 h; Potency, µM (doses to about 28.7 µM), without a hit: at the top dose activity change, negative = inhibition, hits mostly inhibitors; P. falciparum luciferase growth in erythrocytes, 48 h; actives 5.9% (n = 310,000); further: potency means the concentration at half of the fitted maximal effect
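Parasite viability was followed by luminescence of a genomically integrated firefly luciferase. Cultures held 0.1% parasitemia at 2% hematocrit (final), incubated under 5% CO2 at 37 C.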
Numbers without * were called inactive; u = inconclusive; x = no result given; + = active, no number; ! = not confirmed by another sample; [ ] = dose if it differs, or a comment. Unless noted, the call rests on the fitted dose curve; in most records, active means well fitted curve in the direction sought with a large enough effect; inconclusive means small, poorly fitted or top-dose-only effect, or another doubt; inactive means no such curve, though single readings can be large; an effect the other way counts as inactive or inconclusive. On the % scale 0 is the no-effect control and ±100 the full control effect.

SMILES | FBPA Giardia inh | HCMV inh | Pf growth 96h | Sm TGR inh | Pf growth 48h
c1ccc2c(NC3CC3)nc(-c3ccoc3)nc2c1 | -19% | x | x | x | x
Cc1c(C(=O)N2CCOCC2)sc2ncnc(N3CCc4ccccc4C3)c12 | -1% | 13 | 59% | -3% | -21%
CC(C)CN(C(=O)C1CSC2(C)CCC(=O)N12)c1c(N)n(Cc2ccccc2)c(=O)[nH]c1=O (centres undefined) | x | 25 | 17% | -24% | u
Cc1cccc(NC(=O)N2CC=C(c3c[nH]c4ccccc34)CC2)c1C | x | 0 | x | -29% | x
Cc1cccc(Nc2nnc(SCC(=O)NCc3cccs3)s2)c1C | 3% | 6 | 6.6µM* | -9% | -25%
COc1ccccc1NC(=S)N(Cc1ccccc1)Cc1cccs1 | u | -20 | 13µM* | 3% | 20%
COc1ccc(N(CC(=O)Nc2cc(Cl)ccc2OC)S(=O)(=O)c2c(C)noc2C)cc1 | -1% | -31 | 9.3µM* | -1% | 10µM*
CN(C)S(=O)(=O)N1CCCC(C(=O)c2ccc(C(F)(F)F)cc2)C1 (centres undefined) | -4% | u | 0.83µM* | -30% | -7%
CC(C)[C@H](NC(=O)c1ccco1)C(=O)NCc1ccccc1 | 8% | 115 | 4% | 6% | -1%
CCCCn1c(=N)n(CC(=O)c2ccc(Br)s2)c2ccccc21 | -1% | 0 | 12µM* | -5% | 10µM*
COc1ccc(-c2ccc(CCC(=O)O)o2)cc1 | 6% | 50 | u | 2.8µM* | 27%
Cc1cc(C)c(-c2csc(NC(=O)/C=C/c3cccs3)n2)c(C)c1 | -4% | -100* | 12µM* | 0% | -20%
COC(=O)[C@@]1(Cc2ccccc2)[C@H]2c3cc(C(=O)N(C)C)n(Cc4ccccc4)c3C[C@H]2CN1C(=O)c1ccccc1 | 2% | x | x | x | x
C=CCn1c(SCC(=O)Nc2cccc(S(N)(=O)=O)c2)nc2sc(C)c(C)c2c1=O | x | 90 | x | x | x
Cc1noc(NC(=O)c2c(-c3c(Cl)cccc3Cl)noc2C)c1[N+](=O)[O-] | 18% | 7 | u | -26% | u
CCS(=O)(=O)NCCc1sc2nc(-c3ccc(OC)cc3)nn2c1C | x | u | x | -10% | x
O=C1C=CC2=C3c4cc(O)c(O)cc4CC3(O)COC2=C1O (centres undefined) | 11µM* | -36 | x | x | x
COc1ccc2c3n([n+]([O-])c2c1)C(C)CN=C3c1cc(Cl)c(N)c(Cl)c1 (centres undefined) | x | 58 | x | x | x
CCOc1ccc(-n2c(SCC(=O)Nc3ccc(CC)cc3)nc3n[nH]c(C)c3c2=N)cc1 | 3% | -23 | u | -4% | 11%
COc1ccc(-c2cc(C(F)(F)F)n3ncc(C(=O)N4CCCCC4c4cccnc4)c3n2)cc1 (centres undefined) | -2% | u | -12% | -3% | 2.9µM*
CCCCn1nc(C(=O)NCC2COc3ccccc3O2)c2ccccc2c1=O (centres undefined) | x | -7 | u | -7% | 10µM*
N=c1ccn2c(n1)OC1C(O)C(CO)OC12 (centres undefined) | -6% | -100* | 6% | -20% | 25%
Cc1cccc(NC(=O)CCN2CCN(c3ccccc3F)CC2)c1 | x | 23 | x | -5% | x
O=C1NC(=Nc2cccc(O)c2)S/C1=C\c1cccnc1 | 8% | u | 6.6µM* | 8.9µM* | u
O=C(CSc1nc2nccnc2c(=O)n1CCc1c[nH]c2ccccc12)Nc1ccccc1 | x | -28 | x | -8% | x
SMILES | FBPA Giardia inh | HCMV inh | Pf growth 96h | Sm TGR inh | Pf growth 48h
O=C(/C=C/c1ccco1)Nc1scc(-c2ccccc2)c1C(=O)O | u | 15 | 213% | 8.9µM* | u
COc1ccccc1Sc1nc(-c2ccccc2)ncc1OC | -11% | u | u | 8% | u
Cc1ccc(C(=O)NNC(=O)c2cccc(Br)c2)cc1 | -2% | u | u | 3% | 22%
Cc1ccc(CCNC(=O)c2coc3nc4ccccc4nc23)cc1 | -18% | -25 | 2.6µM* | -1% | -21%
O=C(Nc1cccc(Cl)c1)N1CCSc2ccccc21 | x | u | x | 5% | x
CCCNC(=O)c1ccc(N2CCC3(CC2)CC(c2cccc(Br)c2)=NO3)c(N)c1 | x | -18 | u | -1% | 12µM*
CCOc1ccc(N(CC(=O)NCc2ccco2)S(C)(=O)=O)cc1 | 8% | 46 | 0% | 50µM* | 53%
O=C(Nc1cccc(F)c1)N1CCCC2(CCN(C(=O)c3cccc(F)c3)CC2)C1 | 0% | x | x | x | x
COc1ccc2c(=O)c3c(=O)n(Cc4ccco4)c(-c4ccco4)nc3oc2c1 | -13% | 1 | x | 40µM* | -8%
Cc1cccc(OCC(=O)Nc2ccc3c(c2)nc(CCN2CCN(c4ccccn4)CC2)n3C)c1 | -1% | + | u | -6% | u
Cc1ncoc1C(=O)Nc1ccc(Oc2ccccc2)cc1 | -1% | -33 | -9% | 0% | 121%
Cc1ccc(S(=O)(=O)Nc2ccc3cn[nH]c3c2)cc1 | x | 104 | u | 3% | u
Cc1ccc(CN(C(=O)COc2ccc(Cl)c(C)c2)c2ccccn2)o1 | x | -6 | x | -15% | x
Cc1ccc(Nc2nnc(SC3CCOC3=O)s2)cc1 (centres undefined) | -21% | 0 | 37% | -21% | 0%
COc1ccc(NS(=O)(=O)c2ccc(C(=O)N3CCCCCC3)cc2)cc1 | x | -74* | x | x | x
Cc1ccc(S(=O)(=O)c2nnn3c2nc(N(C)Cc2ccccc2)c2cc(Cl)ccc23)cc1C | x | 7 | x | -2% | x
Cc1ccc(NC(=O)c2nc[nH]c2C(=O)NCCCCCNC(=O)OC(C)(C)C)cc1 | x | -64* | u | 1% | 3.3µM*
CSc1ccc(-c2ccc3c(c2)c(Sc2ccccc2)c(-c2ccccc2)n3C)cc1 | x | 26 | x | x | x
COc1ccc(OC)c(NC(=O)CSc2nnc(-c3ccco3)n2-c2ccc(C(=O)O)cc2)c1 | -27% | 11 | 0.41µM* | 4% | 4.7µM*
O=C(Nc1ccc2oc(-c3cccnc3)nc2c1)c1ccc(-c2ccccc2)o1 | x | -73* | x | 35µM* | x
O=C(c1cc2cc(F)ccc2[nH]1)N1CCN(C(=O)c2ccco2)CC1 | x | 37 | u | 40µM* | u
O=c1c2ccccc2c(/C=N/c2ncn[nH]2)c(O)n1Cc1ccccc1 | 4% | -82*! | u | 8% | -15%
